Screening data (PubChem)
The full list was thinned out, with hits kept by preference.
Tg IFNy HTS – blocks Toxoplasma gondii growth in the presence of IFN-gamma; 69,000 compounds, 3.8% hits; AID 1259416; activity change, negative = inhibition, % (test concentration not listed); Toxoplasma gondii growth in IFN-gamma-treated host cells; stronger effect = lower value; in the data active = activity change below about -70%, passing the limit was not always enough;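 also: host cells are HeLa cells infected with Toxoplasma gondii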
* marks the source's active call; other numbers are inactive results; i = inactive.

SMILES	Tg IFNy HTS
COC(=O)CN(C(C)=O)c1nc(C)c(Cl)c(OC)n1	-14.6
Cn1ccc2c(-c3cccc(O)c3)ccnc21	-77.5*
O=c1ssc(=NCc2ccccc2)n1Cc1ccccc1	-45.7
CCc1ccccc1NC(=O)c1nnn(Cc2nc(-c3ccccc3)oc2C)c1C	76.0
COc1ccc2c(c1)NC1(CCN(C(=O)Cc3ccc(F)cc3)CC1)c1cccn1-2	-83.7*
Nc1nc2c(ncn2CCC(CO)CO)c(=O)[nH]1	12.7
Cc1cc(C)c(N2C(=O)C3C(c4ccccc4)C=CC(c4ccccc4)C3C2=O)c(C)c1 (stereo not given)	-98.8*
CCOC(=O)c1[nH]c(C)c(S(=O)(=O)NC2CCCCNC2=O)c1C (stereo not given)	-95.1*
Cc1ccc(NC(=O)C(=O)NCCc2sc(-c3ccccc3)nc2C)cc1	-3.3
CC(c1n[nH]c(=O)n1Cc1ccccc1)N1CCCC1 (stereo not given)	-2.0
O=c1c2ccccc2oc2ccc(Cl)cc12	150.2
CC(=O)Nc1cccc(-c2ccccc2-c2nnc(C)s2)c1	-23.2
Cc1ccc(NS(=O)(=O)c2cc3c4c(c2)CCN4C(=O)CC3)cc1C	-94.9*
CN(C)CCC=C1c2ccccc2C=Cc2ccccc21	-26.5
C(=C/c1nccc2c1[nH]c1ccccc12)/c1ccc2c(c1)OCO2	132.7
CC(C)CN(Cc1ccco1)C(=O)c1cn(CC2CCCNC2)nn1 (stereo not given)	-1.9
COC(C)c1cccc(-c2cnc(-n3cnnc3)c(C)c2)c1 (stereo not given)	-10.9
O=c1[nH]c2ccccc2c2oc(-c3ccccc3)nc12	6.7
COC(=O)c1cccc(C2CC(=O)Nc3cc(O)c(C)cc32)n1 (stereo not given)	-81.3*
COc1ccccc1C(=O)Nc1ccc(-c2nc(-c3ccccc3)co2)cc1	-26.1
Cc1cccc(CN2C[C@H]3[C@H](C(=O)N4CCOCC4)CCS(=O)(=O)[C@H]3C2)c1	-1.3
COCCN1C(=O)CCC12CCN(C(=O)COC)CC2	0.4
COc1cccc(-c2nc3c(s2)CN(C(=O)Nc2ccc(Cl)cc2)CC3)c1	-91.6*
CNC(=O)CC1CC2(CCN(S(=O)(=O)c3cccs3)CC2)c2ccccc21 (stereo not given)	-6.9
O=C(NCCc1ccccc1)N1CCC2(CC1)Nc1ccccc1-n1cccc12	207.3
SMILES	Tg IFNy HTS
CC(C)CC(=O)Nc1ccc(S(=O)(=O)N2CCC3(CC2)Nc2cc(F)ccc2-n2cccc23)cc1	-77.1*
O=c1[nH]c2cc(F)ccc2c(O)c1-c1nc(-c2ccc(F)cc2)no1	38.3
Cc1nn(C)c(Cl)c1S(=O)(=O)N1CCC2(CC1)NCCNC2=O	10.4
CCOC(=O)C1CCN(C(=O)c2oc3ccc4c(c3c2C)C(O)CC2(CCCCC2)O4)CC1 (stereo not given)	-80.5*
COc1ccc(NC(=O)CSc2nnc3c(C)cc4ccccc4n23)cc1	-0.5
COc1ccc2c(c1)CCc1c-2nc2ccccc2c1N1CCOCC1	-98.4*
O=C1CO[C@H]2CN(c3ncccn3)C[C@@H]2N1CC1CC1	-27.6
Clc1ccc(C2(c3ccc(-c4cn[nH]c4)cc3)CCNCC2)cc1	-72.2*
Cc1nc(-c2ccccc2)nc2c1COCC21CCN(c2ncccn2)C1 (stereo not given)	-13.1
Cc1cccc(NC(=O)C(=O)NCCc2sc(-c3ccccc3)nc2C)c1	-35.9
COc1ccccc1CN(Cc1cccnc1)S(=O)(=O)Cc1ccccc1Cl	-1.3
CN1CC2(CCCN(C(=O)Cc3ccc4c(c3)NC(=O)CO4)CC2)OC1=O (stereo not given)	7.5
O=C(CN1C(=O)CCc2cc(Br)ccc21)NC1CCCc2ccccc21 (stereo not given)	-94.1*
Fc1ccccc1-n1nnnc1SCc1cc2c(cc1Cl)OCO2	-1.8
O=C(NCc1cccc(O)c1)Nc1nc(-c2ccncc2)cs1	-73.7*
COc1ccc(-c2nc(Nc3cccc(SC)c3)c3ccccc3n2)cc1	-31.6
CCCNC(=O)N1C[C@@H]2[C@H](c3ccccc31)[C@@H](CO)N2Cc1cccc(OC)c1	-14.1
CC(C)n1cnc2nnc3ccc(C(=O)CCN4CCOCC4)cc3c21	1.2
COc1ccc(CCn2c(C)cc3c(c2=O)C(c2ccncc2)C(C#N)=C(N)O3)cc1OC (stereo not given)	-8.7
COCCNc1nc2cc(C(=O)N3CCC(O)(CO)CC3)ccc2n1C	-27.6
O=C(NCCc1cccs1)c1nc(Nc2ccc(F)cc2)c2ccccc2n1	-62.7
Cc1ccc(C)c(NC(=O)c2nnn(Cc3nc(-c4ccc(OC(C)C)cc4)oc3C)c2C)c1	11.0
COc1cccc(-n2c(=O)c(C(=O)NCc3ccccc3Cl)c(O)c3cccnc32)c1	-91.0*
O=C(Nc1ccc(-c2nc(-c3cccc(Br)c3)co2)cc1)c1ccco1	21.1
CCc1ccc(CN2CC[C@@H]3C[C@H](C(=O)Nc4cnccn4)O[C@@H]3C2)o1	7.7
SMILES	Tg IFNy HTS
CN1CCN(C2=Nc3ccccc3Sc3ccc(Cl)cc32)CC1	9.0
COc1ccc(C(=O)Nc2ccc(N3CCCC3)cc2)cc1OC	-5.2
COCCN1CCC(c2[nH]cnc2-c2ccccc2)CC1	-6.2
CCCn1c(=O)c(C(=O)NCCN(CC)CC)c(O)c2ccccc21	-32.5
CC(NC(=O)Cc1ccccn1)c1cnn(-c2ccccc2F)c1 (stereo not given)	5.7
CN(C)CCN1C2(CCN(C(=O)N3CCOCC3)C2)c2ccccc2S1(=O)=O (stereo not given)	8.9
O=C(Oc1ccc(Cl)c2cccnc12)c1cccnc1	-67.6
CN(C)c1nc(-c2ccccc2)nc(Nc2ccc(Cl)cc2Cl)c1C#N	98.6
C[C@@H]1CN([C@H](C)CO)C(=O)c2cc(NS(=O)(=O)c3ccc(Cl)cc3)ccc2O[C@@H](C)CCCCO[C@@H]1CN(C)C(=O)CCCN(C)C	-15.7
Cc1ccc(C(=O)N2CCc3c([nH]c4ccccc34)C2c2cccc(C)c2)cc1 (stereo not given)	207.5
Cc1cc(Nc2ccccn2)cc(C2CCCN(S(=O)(=O)c3ccc(F)cc3)C2)n1 (stereo not given)	-65.4
CN(C)CCNC(=O)c1cc(-c2cnc(-c3cccc(F)c3)nc2)cn1C	-95.1*
CCC1CN(Cc2cnn(C)c2C2CC2)CCN1C(C)C (stereo not given)	-2.3
O=C(Nc1cccc(Cn2cncn2)c1)c1cc(-c2ccccn2)nc2ccccc12	-28.6
CN(CCn1ccnc1)c1ccc(-c2nc(-c3cccc(Cl)c3)no2)cn1	140.6
